{
  "source": "PubChem BioAssay (NCATS)",
  "note": "Unmarked numbers belong to inactive results. Active and inactive are the calls of the source. The call rests on the fitted dose curve; in most records, active means well fitted curve in the direction sought with a large enough effect; inconclusive means small, poorly fitted or top-dose-only effect, or another doubt; inactive means no such curve, though single readings can be large or run the other way.",
  "data": [
    {"biological_target": "Alpha-galactosidase (Coffea arabica) (UniProt Q42656)", "sequence (Q42656 whole entry, looked up)": "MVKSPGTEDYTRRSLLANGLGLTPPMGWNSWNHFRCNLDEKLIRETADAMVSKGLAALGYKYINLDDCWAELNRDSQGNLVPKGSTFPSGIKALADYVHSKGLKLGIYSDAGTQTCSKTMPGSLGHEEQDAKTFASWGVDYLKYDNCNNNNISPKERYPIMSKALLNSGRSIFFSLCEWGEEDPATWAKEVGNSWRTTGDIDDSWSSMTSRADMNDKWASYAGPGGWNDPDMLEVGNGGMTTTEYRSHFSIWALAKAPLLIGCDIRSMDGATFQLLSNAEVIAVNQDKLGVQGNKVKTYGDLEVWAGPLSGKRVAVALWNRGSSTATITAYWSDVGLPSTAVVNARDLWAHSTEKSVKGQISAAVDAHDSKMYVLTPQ", "assay": "Counterscreen for Glucocerebrosidase Inhibitors: qHTS Assay for Coffee Bean alpha-Galactosidase at pH 4.5 (AID 957)", "conditions": "purified coffee bean alpha-galactosidase, fluorogenic substrate; series mostly up to 76.9 µM; activity change, negative = inhibition: at the top concentration", "text": "NIH Chemical Genomics Center [NCGC]\nNIH Molecular Libraries Screening Centers Network [MLSCN]\nPI Name: Zheng, Wei [NIH]\nAlpha-galactosidase is a homodimeric glycoprotein that hydrolyzes the terminal alpha-galactosyl moieties from glycolipids and glycoproteins. Deficiency of this enzyme results in Fabry Disease with progressive accumulation of globotriaosylceramide and other glycosphingolipids in vascular endothelial cells that causes renal failure, myocardial infarction and stroke, and premature death in patients. It has reported that the improper folding and trafficking of alpha-galactosidase resulted from the genetic mutations may account for a significant numbers of Fabry patients. […] We optimized this coffee bean alpha-galactosidase assay in 1536-well plate format as a counter-screen assay for identifying the selective small molecule inhibitors of other lysosomal enzymes.\nNCGC Assay Protocol Summary:\nThis is a fluorogenic enzyme assay with 4-Methylumbelliferyl alpha-D-galactopyranoside as the substrate and green coffee bean […] (from Sigma-Aldrich) as the enzyme preparation. Upon the hydrolysis of this fluorogenic substrate, the resulting product, […]. 4-Methyllumbelliferone, can be excited at 365 nm and emits at 440 nm which can be detected by a standard fluorescence plate reader. Data were normalized to the controls for basal activity (without enzyme) and 100% activity (with enzyme). In the AC50 values were determined from concentration-response data modeled with the standard Hill equation.\nAssay buffer: 50 mM citric acid, 0.005% Tween-20, pH 4.5. (pH 5.9 is an optimal condition for this enzyme assay. This assay in pH 4.5 is used for comparison the inhibitor activities with the human alpha-galactosidase assay)\n1536-well assay protocol for the coffee bean alpha-galactosidase:\n(1) Add 2 ul/well of enzyme (2 nM final)\n(2) Add 23 nL compounds in DMSO solution. The final titration was 0.7 nM to 77 uM.\n(3) Add 1 ul of substrate (80 uM final)\n(4) Incubate at room temperature for 20 min.\n(5) Add 2 ul stop solution (1M NaOH and 1M Glycine mixture, pH 10)\n(6) Detect the assay plate in a ViewLux plate reader (PerkinElmer) with Ex=365 nm and Em=440nm.\nKeywords: Alpha-galactosidase, Fabry Disease, pharmacological chaperone, chaperone therapy, high throughput screening, alpha-galactosidase inhibitor, MLSMR, MLSCN, NIH Roadmap, qHTS and NCGC", "units": {"activity change, negative = inhibition": "%"}, "values": [
      {"smiles": "C[C@]12CCC(=O)C=C1CC[C@@H]1[C@@H]2[C@@H](O)C[C@@]2(C)[C@H]1CC[C@]2(O)C(=O)CO", "activity change, negative = inhibition": 1.07},
      {"smiles": "CN(C)CCCN1c2ccccc2Sc2ccccc21", "activity change, negative = inhibition": -0.984},
      {"smiles": "CN(C)C(=O)Oc1cccc([N+](C)(C)C)c1", "activity change, negative = inhibition": 1.8},
      {"smiles": "CCN(CC)CC(=O)Nc1c(C)cccc1C", "activity change, negative = inhibition": -0.899},
      {"smiles": "Nc1c2c(nc3ccccc13)CCCC2", "activity change, negative = inhibition": 3.54},
      {"smiles": "COC(=O)C1=CCCN(C)C1", "activity change, negative = inhibition": 0.191},
      {"smiles": "Clc1ccccc1C(c1ccccc1)(c1ccccc1)n1ccnc1", "activity change, negative = inhibition": -13.5},
      {"smiles": "CCc1cccc2c3c([nH]c12)C(CC)(CC(=O)O)OCC3", "note": "(stereo not given)", "activity change, negative = inhibition": 1.48},
      {"smiles": "O=C(O)CN(CCOCCOCCN(CC(=O)O)CC(=O)O)CC(=O)O", "activity change, negative = inhibition": 1.22},
      {"smiles": "CCCCNc1ccc(C(=O)OCCN(C)C)cc1", "activity change, negative = inhibition": -0.752},
      {"smiles": "CCCCNc1c(C(=O)OCC)c(C)nc2c1cnn2CC", "activity change, negative = inhibition": -1.08},
      {"smiles": "C[C@]12CC[C@@H]3c4ccc(O)cc4CC[C@H]3[C@@H]1CCC2=O", "activity change, negative = inhibition": 0.518},
      {"smiles": "Cn1cnc2c1c(=O)[nH]c(=O)n2C", "activity change, negative = inhibition": -0.161},
      {"smiles": "CN1[C@@H]2CC[C@H]1CC(OC(=O)c1cc(Cl)cc(Cl)c1)C2", "note": "(stereo not given in full)", "activity change, negative = inhibition": -2.33},
      {"smiles": "Cc1cc(C(C)(C)C)cc(C)c1CC1=NCCN1", "activity change, negative = inhibition": 0.374},
      {"smiles": "CC1=C(CC(=O)O)c2cc(F)ccc2/C1=C\\c1ccc(S(C)(=O)=O)cc1", "activity change, negative = inhibition": -4.62},
      {"smiles": "COC(=O)C1=C(C)NC(C)=C(C(=O)OC)C1c1ccccc1[N+](=O)[O-]", "activity change, negative = inhibition": -4.14},
      {"smiles": "O=C(c1ccc(F)cc1)C1CCN(CCn2c(=O)[nH]c3ccccc3c2=O)CC1", "activity change, negative = inhibition": -2.42},
      {"smiles": "NS(=O)(=O)c1cc2c(cc1Cl)NCNS2(=O)=O", "activity change, negative = inhibition": -3.42},
      {"smiles": "CN(C)CCN(Cc1cccs1)c1ccccn1", "activity change, negative = inhibition": -3.7},
      {"smiles": "OCCN1CCN(CCCN2c3ccccc3C=Cc3ccccc32)CC1", "outcome": "inactive"},
      {"smiles": "CC(C)(C)c1ccc(C(O)CCCN2CCC(C(O)(c3ccccc3)c3ccccc3)CC2)cc1", "note": "(stereo not given)", "activity change, negative = inhibition": -3.83},
      {"smiles": "COC(=O)[C@@H](N)Cc1ccc(O)c(O)c1", "activity change, negative = inhibition": -1.4},
      {"smiles": "COc1ccccc1N1CCN(CCCNc2cc(=O)n(C)c(=O)n2C)CC1", "activity change, negative = inhibition": 1.18},
      {"smiles": "COc1ccc2c(c1)c(CC(=O)O)c(C)n2C(=O)c1ccc(Cl)cc1", "activity change, negative = inhibition": -1.45},
      {"smiles": "O=C(CCCN1CCC(O)(c2cccc(C(F)(F)F)c2)CC1)c1ccc(F)cc1", "activity change, negative = inhibition": -1.42},
      {"smiles": "CCc1cccc(N(C)C(N)=Nc2cccc3ccccc23)c1", "activity change, negative = inhibition": -8.24},
      {"smiles": "C[C@]12CCC(=O)C=C1CC[C@@H]1[C@@H]2CC[C@@]2(C)[C@H]1CC[C@]2(O)C(=O)CO", "activity change, negative = inhibition": -2.75},
      {"smiles": "CC1=C(CC(=O)O)c2cc(F)ccc2/C1=C\\c1ccc(S(C)=O)cc1", "note": "(stereo not given)", "activity change, negative = inhibition": 1.74},
      {"smiles": "NC(=O)CC[C@@H](N)C(=O)O", "activity change, negative = inhibition": 1.9},
      {"smiles": "O=C(O)c1cccnc1Nc1cccc(C(F)(F)F)c1", "activity change, negative = inhibition": 2.65},
      {"smiles": "CCCC(C(=O)OCCN(CC)CC)(c1ccccc1)c1ccccc1", "activity change, negative = inhibition": -5.24},
      {"smiles": "O=C(O)c1nn(Cc2ccc(Cl)cc2Cl)c2ccccc12", "activity change, negative = inhibition": 0.716},
      {"smiles": "CC(C)NCC(O)COc1ccc(COCCOC(C)C)cc1", "note": "(stereo not given)", "activity change, negative = inhibition": -3.29},
      {"smiles": "Cc1nc2sccn2c(=O)c1CCN1CCC(=C(c2ccc(F)cc2)c2ccc(F)cc2)CC1", "activity change, negative = inhibition": -6.65},
      {"smiles": "C[C@]12C=CC(=O)C=C1CC[C@H]1[C@@H]3C[C@@H](O)[C@](O)(C(=O)CO)[C@@]3(C)C[C@H](O)[C@@]12F", "activity change, negative = inhibition": -1.88},
      {"smiles": "Cc1ccc(N(CC2=NCCN2)c2cccc(O)c2)cc1", "activity change, negative = inhibition": -4.24},
      {"smiles": "OCc1cc(C(O)CNCCCCCCOCCCCc2ccccc2)ccc1O", "note": "(stereo not given)", "activity change, negative = inhibition": 0.935},
      {"smiles": "C#CCN(C)Cc1ccccc1", "activity change, negative = inhibition": -2.37},
      {"smiles": "CN1CCC(=C2c3ccccc3CC(=O)c3sccc32)CC1", "activity change, negative = inhibition": 0.0208}
    ]}
  ]
}
